# Screen size: about 69,000 compounds; about 950 (1.4%) showed an effect of 50% or more. Shown is part of a subset that was picked to be rich in strong results.
# Test system: Mycobacterium tuberculosis
# Test: Cornell M. t heat shock assay; also: in the data most compounds retested in dose-response had high values
# Type: functional, organism-based
# Set-up: dose or concentration left out as unconfirmed
row,Compound,Percent Effect [%]
1,CCCN(CC)c1cc(C2CCNCC2)nc(C)n1,-15.84
2,CCC1=N[C@@]2(CC[C@@H]3CN(Cc4ccccc4C)C[C@@H]32)C(=O)N1C.O=C(O)C(F)(F)F,-3.912
3,CCNC(=O)NCc1ccccc1NS(=O)(=O)c1ccccc1,35.07
4,Cn1cc(N2CC3(CCN(Cc4ccsc4)CC3)OCC2=O)cn1.O=C(O)C(F)(F)F,-18.04
5,CC(C)N(C)Cc1nnn2c1CN(Cc1cccnc1)CCC2.O=C(O)C(F)(F)F.O=C(O)C(F)(F)F.O=C(O)C(F)(F)F,-0.7766
6,Cc1nc(C)n(CC2CCCN2Cc2cn3ccsc3n2)n1 (stereo unspecified),52.44
7,c1ccc(OCCNCc2cccs2)nc1,-4.17
8,OCC(O)CN1CCc2onc(-c3ccc(C(F)(F)F)cc3)c2C1 (stereo unspecified),97.28
9,O=C(NC1CCCC1)c1nc2c(o1)CN(CCO)C2,51.46
10,C[S+]([O-])c1nncn1CC(=O)c1ccc(Br)cc1 (stereo unspecified),11.9
11,CC1CCN(C(=O)C2(Cc3cc(C4CCOC4)no3)CCNCC2)CC1.Cl (stereo unspecified),3.404
12,Cn1cnc(S(=O)(=O)N2CCCC2)c1Cl,74.4
13,CC1(C)CN(Cc2c[nH]c(CC3CCCC3)n2)CC[C@]1(C)O,10.2
14,O=C(Nc1cccc(N2CCCC2)c1)C1CCCN1c1nccs1 (stereo unspecified),5.051
15,O=C(Nc1ccc(F)cc1)C1CCc2ccccc2N1 (stereo unspecified),1.641
16,COCCN1CCN(CCS(C)(=O)=O)CC1C (stereo unspecified),-13.47
17,COCCN(Cc1ccccn1)Cc1sccc1C,-13.89
18,c1ccc2nc(CN3CCCC3c3noc(C4CC4)n3)ccc2c1 (stereo unspecified),108.9
19,COCC(=O)N1CCC2(CC1)CC(COC)N(Cc1ccccn1)C2.O=C(O)C(F)(F)F (stereo unspecified),9.323
20,Cc1cccc2c1OCCC2NCc1c(C)nn(C)c1N(C)C (stereo unspecified),-4.09
21,COc1ccc(C)cc1CN1CCn2cccc2C1C (stereo unspecified),86.02
22,Cc1cccc(CN2CCC3(CC2)CN(c2cccnc2)C(=O)CO3)n1.O=C(O)C(F)(F)F.O=C(O)C(F)(F)F,-14.12
23,CC1CCCCN1C(=O)CN1CCN(c2ccc3nncn3n2)CC1 (stereo unspecified),5.269
24,Cc1cccc(C(=O)N2CCn3cnc(COCC4CC4)c3C2)c1,29.98

row,Compound,Percent Effect [%]
1,COc1cccc(CN2CCCC2c2c(C)nn(C)c2C)c1 (stereo unspecified),27.85
2,Cc1ccsc1CN(c1nc(CCN)nc2ccccc12)C1CC1,91.12
3,CCOc1ccc(C(=O)CC(SC2CCCCC2)C(=O)O)cc1 (stereo unspecified),28.66
4,O=C(O)C(F)(F)F.c1cc(CN2CCO[C@H]3[C@H](OCC4CCOCC4)CC[C@@H]32)co1,4.016
5,CCn1ncc2c1CN(C(=O)Cc1cccs1)CC2COC.O=C(O)C(F)(F)F (stereo unspecified),1.467
6,CC[C@@H]1N(Cc2cccnc2)CCC[C@]12CCC(=O)N2C.O=C(O)C(F)(F)F.O=C(O)C(F)(F)F,-6.56
7,Cc1noc(C)c1C(=O)N1Cc2ncn(C)c2C(COCC2CC2)C1.O=C(O)C(F)(F)F (stereo unspecified),16.79
8,Cc1cnccc1CNCc1ccc(OC23CCCN(CC2)C3)cc1 (stereo unspecified),-9.053
9,Cn1ccnc1CN1CCc2onc(COCC3CC3)c2C1.O=C(O)C(F)(F)F,34.07
10,CN(C)c1nc2c(c(N(C)Cc3n[nH]c4c3CCCC4)n1)CCNCC2,31.61
11,CC1CCN(c2cc(CCC3CCCN3)ncn2)CC1.Cl (stereo unspecified),-19.69
12,Cc1ccoc1C(=O)N1C[C@H](OCc2cccnc2)[C@H]2OCCC[C@H]21.O=C(O)C(F)(F)F,-24.06
13,Cn1cc(CN2CC[C@H]3O[C@H](C(=O)Nc4cnccn4)CC[C@H]32)cn1.O=C(O)C(F)(F)F,-14.77
14,c1ccc(OCc2ccncc2)c(CNC2CCc3ncnn3C2)c1 (stereo unspecified),14.47
15,COCC(=O)NC1CC2(CCN(Cc3ccco3)CC2)c2ccccc21.O=C(O)C(F)(F)F (stereo unspecified),-0.75
16,CCOCCCn1c(NC(=O)c2scnc2C)nc2ccccc21,84.26
17,Cc1cc(Nc2ccccn2)nc(C2CCCN(CCO)C2)n1.O=CO (stereo unspecified),-14.49
18,O=C(O)C(F)(F)F.O=C1CC(c2cccnc2)C2(CCN(S(=O)(=O)C3CC3)CC2)N1 (stereo unspecified),-6.88
19,O=C(CCn1cc(Cl)cn1)N1C[C@@H]2CC[C@H](C1)N(Cc1ccccn1)C2,7.885
20,Cn1cc(CN2Cc3c(cnn3C)C(COCC3CC3)C2)cn1.O=C(O)C(F)(F)F.O=C(O)C(F)(F)F (stereo unspecified),-38.19
21,COC(=O)CCc1c(C)nn(-c2nc(C)cc(=O)[nH]2)c1C,103.1
22,Cc1csc(CN(C)c2cc(C)nc3c(C)c(C)nn23)n1,96.63
23,CCc1cc(C(F)(F)F)n2nc(C3CCCN3C3CCSCC3)cc2n1.O=C(O)CC(O)(CC(=O)O)C(=O)O (stereo unspecified),5.555
24,CC(CCSc1ccccc1)N1CCN(C(=O)c2cccs2)CC1 (stereo unspecified),96

row,Compound,Percent Effect [%]
1,CCC1CN(C(=O)c2ccc(=O)[nH]c2)CCC(=O)N1Cc1ccccc1 (stereo unspecified),106.1
2,Cc1ccc(CN2CC[C@H]3OCC[C@@H](C(=O)N4CCCCO4)[C@@H]3C2)o1.O=C(O)C(F)(F)F,-16.6
3,COCCO[C@H]1CCN(Cc2ccsc2)[C@H]1Cc1cccnc1.O=C(O)C(F)(F)F.O=C(O)C(F)(F)F,-33.79
4,Cc1nc2c(Nc3ccc(C#N)cc3)nc(N)nc2n1C,5.734
5,CC(C)Oc1cccc(CN2CCC(c3n[nH]c4ncccc34)CC2)c1,-24.22
6,Cc1nc(C2CCCN2Cc2cc(Cl)c3c(c2)OCCO3)no1 (stereo unspecified),57.05
7,Cc1cccc(N2CCC3(CCCN(C(=O)c4cccnc4)C3)C2)n1.O=C(O)C(F)(F)F.O=C(O)C(F)(F)F (stereo unspecified),-32.42
8,COc1ccc(CNC(C)Cn2cccn2)cc1F (stereo unspecified),-3.821
9,COc1ccccc1C(=O)N1CCOC2(CCCN(C(C)=O)C2)C1 (stereo unspecified),71.6
10,CCN(CC)Cc1cn2c(n1)CN(Cc1c(C)noc1C)CC2.O=C(O)C(F)(F)F.O=C(O)C(F)(F)F,-4.28
11,COCC(=O)NC1CC2(CCN(CC3CC3)CC2)Oc2ccccc21.O=C(O)C(F)(F)F (stereo unspecified),-26.45
12,Cc1cc(N2CCCC2c2nnc3n2CCCCC3)nc(N)n1 (stereo unspecified),-8.114
13,Cl.Cl.O=C(NCc1cncc2c1CCN(CC1CCOC1)C2)c1ccco1 (stereo unspecified),5.54
14,COc1ccccc1CNC(=O)C1=NN(c2ccc(C)cc2)C(=O)CN1,73.51
15,CC(C)NC(=O)CC1COC2(CCN(Cc3ccccc3)CC2)C1.O=C(O)C(F)(F)F (stereo unspecified),-5.683
16,CC(C)NC(=O)N1CC[C@H]2[C@H]1CCN2c1ncccn1.O=C(O)C(F)(F)F,-6.623
17,Cc1cnn(CC2CN(c3cnc4ccccc4n3)CCO2)c1 (stereo unspecified),103.1
18,CCOCC1c2c(ncn2C)CCN1C(=O)c1cnc(C)cn1.O=C(O)C(F)(F)F (stereo unspecified),18.53
19,O=C(O)C(F)(F)F.O=C(c1c[nH]cn1)N1CCC(F)(F)C2(CCN(c3cccc(F)c3)C2)C1 (stereo unspecified),53.67
20,CCC(=O)Nc1cccc(OCC(=O)N[C@@H]2C[C@H]3CC[C@@H]2C3)c1,-8.125
21,COc1ccccc1C(NCc1ccc(SC)cc1)c1nccn1C (stereo unspecified),111.2
22,c1ccc(-c2nc3c(c(NCCn4cccc4)n2)CCNCC3)nc1,-4.2
23,Cc1cc2nc(C(C)C)cc(NCCc3ccncc3)n2n1,5.483
24,O=C(NC1CC2(CCN(CCO)CC2)Oc2ccccc21)c1csnn1 (stereo unspecified),10.49

row,Compound,Percent Effect [%]
1,CC(C)C[C@H](N)c1nnc(SCC(N)=O)o1.Cl,-14.25
2,NC(=O)Cn1c(SCc2noc(-c3ccsc3)n2)nnc1C1CC1,-1.649
3,Cc1cc(C2CCCN(CC(=O)N3CCc4ccccc43)C2)n[nH]1 (stereo unspecified),-11.71
4,CC1c2ncc(CNC(=O)C3CC3)n2CCN1CC1CCC1.O=C(O)C(F)(F)F (stereo unspecified),-0.1216
5,Cc1cc(NC(=O)c2ccc(C)c(F)c2)[nH]n1,1.383
6,Cc1cccc(C)c1CCNC(=O)N1CCCC2(C1)OCCO2,5.49
7,CCc1ccc(C2CCCN2C(=O)NCC(=O)NCC(C)C)o1 (stereo unspecified),-12.75
8,Cn1cc2c(n1)C(CNCc1ccco1)OCC2.O=C(O)C(F)(F)F.O=C(O)C(F)(F)F (stereo unspecified),-43.95
9,CCCN1CCN(C(=O)Cn2nc(C(F)(F)F)c(Br)c2C2CC2)CC1,-16.27
10,CCCN1CCC(c2nc3ccc(-c4ccccc4)cn3n2)CC1.O=C(O)C(F)(F)F,-8.011
11,O=C(O)c1cc(/C=C/c2ccccc2)ncn1,-25.85
12,O=C(CC1CC1)N1CCc2ncc(CN3CCOCC3)n2CC1.O=C(O)C(F)(F)F,2.118
13,CC(C)(C)C(=O)N1CC(=O)N(Cc2ccco2)CC(O)C1 (stereo unspecified),52.39
14,O=C(O)C(F)(F)F.O=C(O)C(F)(F)F.O=C(O)C(F)(F)F.c1cncc(COCc2cncc3c2CCN(Cc2ccoc2)C3)c1,2.729
15,CCCc1nc(N2CCCC(CCOC)C2)c2cnn(C)c2n1 (stereo unspecified),-22.83
16,Cc1ccc(CN2CC[C@@H](NC(=O)c3cccnc3)[C@H](O)C2)o1,8.326
17,O=C(O)C(F)(F)F.O=C(O)C(F)(F)F.O=C1[C@H]2CN(Cc3ccoc3)C[C@H]2CN1CCN1CCCC1,-10.49
18,CCc1nc(CN2CCCN(C(=O)COCC3CC3)CC2)cs1,155.1
19,Fc1cnc(N2CCO[C@H]3[C@H](OCCN4CCCC4)CC[C@@H]32)nc1.O=C(O)C(F)(F)F,-1.217
20,Cc1noc(C)c1CN1CCO[C@H]2CN(C(=O)C3CCOCC3)C[C@H]21.O=C(O)C(F)(F)F,-18.06
21,CCn1cc2c(n1)CN(Cc1nccs1)CC2COCC1CC1.O=C(O)C(F)(F)F (stereo unspecified),3.982
22,CNC(=O)c1cc2c(nc1N(C)C)CCN(c1ncc(C)cn1)CC2.O=C(O)C(F)(F)F,38.06
23,Cc1ccc(S(=O)(=O)Nc2ccc(N3CCSCC3)c(C(=O)O)c2)s1,-1.51
24,Cc1cc(NCCO)nc(-c2ccccc2O)n1,5.939

# Reference: ChEMBL document CHEMBL3988442, “University of Dundee, Small-Polar-MMV Screening Library” (2021)
